An excerpt weighted towards active compounds, which were near 0.24% of everything screened.
Bim-Bfl-1: human Bim-Bfl-1 interaction inhibition; Q16548; Bead-based flow cytometry, Bim-Bfl-1 binding inhibition; inhibition, % at 10 µM; 190,000 compounds, 0.12% hits;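 also: 0% = wells without compound plus tracer and 100% = blocker peptide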
Target sequence (Q16548 whole entry, looked up): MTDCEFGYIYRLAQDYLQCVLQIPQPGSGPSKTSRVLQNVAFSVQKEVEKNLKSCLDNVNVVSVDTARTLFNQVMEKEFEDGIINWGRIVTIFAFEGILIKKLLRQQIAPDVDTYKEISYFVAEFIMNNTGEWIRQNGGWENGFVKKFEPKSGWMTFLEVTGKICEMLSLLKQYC
PKD1 kinase inh: inhibitors of human PKD1 kinase | PKD1 kinase fluorescence polarization assay | inhibition, % (test concentration not listed) | 200,000 compounds, 0.056% hits; in the data active = inhibition above about 50%
Bim-Bcl-B: human Bim-Bcl-B interaction inhibition | Q9HD36 | bead-based flow cytometry, Bim peptide-Bcl-B binding | inhibition, % at 10 µM | 190,000 compounds, 0.073% hits;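 also: 0% = tracer peptide without compound and 100% = reference inhibitor peptide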
Bcl-XL Bim block: disrupts Bim peptide binding to human Bcl-XL. Q07817. AID 1007. bead flow cytometry, fluorescence. inhibition, % at 10 µM. 190,000 compounds, 0.04% hits
Bcl-2 Bim block: disrupts Bim peptide binding to human Bcl-2; P10415; Bead-based flow cytometry, Bim peptide-Bcl-2 binding; inhibition, % at 10 µM; 190,000 compounds, 0.06% hits; in the data active = inhibition above about 40%;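 also: 0% = no compound wells with probe peptide and 100% = reference peptide inhibitor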
Bcl-W Bim block: human Bim-Bcl-W interaction inhibition; 190,000 compounds, 0.02% hits; bead-based flow cytometry, Bim peptide-Bcl-W binding; inhibition, % at 10 µM; AID 952;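 also: 0% = bound tracer without compound and 100% = peptide blocker; higher means less fluorescent Bim peptide bound to Bcl-W beads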
Target sequence (Q92843 whole entry, looked up): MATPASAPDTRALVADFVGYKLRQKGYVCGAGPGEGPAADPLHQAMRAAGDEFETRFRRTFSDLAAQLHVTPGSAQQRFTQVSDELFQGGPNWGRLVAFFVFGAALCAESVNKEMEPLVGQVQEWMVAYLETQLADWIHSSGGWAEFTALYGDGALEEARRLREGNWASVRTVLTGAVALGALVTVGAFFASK
Active calls of the source: *; x = no result shown. Rule as the data show it, unless noted: active = inhibition above about 40%.

SMILES	Bim-Bfl-1	PKD1 kinase inh	Bim-Bcl-B	Bcl-XL Bim block	Bcl-2 Bim block	Bcl-W Bim block
O=C(CNC(=O)c1ccc(S(=O)(=O)N2CCCC2)cc1)N/N=C/c1ccc(Cl)cc1Cl	9	0	50*	6	13	7
CCN(Cc1ccccc1)Cc1nnnn1Cc1ccccc1	-3	5	1	-1	3	2
COCCN=c1scc(-c2ccco2)n1/N=C/c1ccc(O)c(O)c1O	41*	-2	-10	8	18	24
C#CCOCCOCCOCCNc1nc(N2CCN(C(=O)[C@H]([C@@H](C)CC)n3cc([C@@H](N)CC(C)C)nn3)CC2)nc(N2CCN(C(=O)[C@H](Cc3cc4ccccc4[nH]3)n3cc([C@@H](N)Cc4ccc(O)cc4)nn3)CC2)n1	57*	6	71*	0	80*	-5
COc1ccc(CCNC(=O)c2ccc3nc(-c4ccco4)c(-c4ccco4)nc3c2)cc1OC	42*	13	0	6	11	19
Cc1ccccc1NC(=O)c1c(C)nn(-c2ccccc2)c1Cl	-11	-4	-7	-3	-10	-1
O=C(Cc1ccccc1)N/N=C/c1cccn1-c1ccc([N+](=O)[O-])cc1	21	-7	50*	25	31	26
CC(=O)Nc1cccc(OCc2ccc(S(=O)(=O)Cc3ccccc3)cc2)c1	-1	10	-5	-3	-3	0
Cc1ccc(NC(=O)/C(=C\c2ccc([N+](=O)[O-])cc2)NC(=O)c2ccccc2)cc1	-2	-18	0	-7	-1	-2
O=c1nc2c(O)cccn2c2c1c(=O)[nH]c1ccccc12	36	7	4	47*	24	32
Cc1cccn2c(=O)c3cc(C(N)=S)c(=N)n(CCCN4CCOCC4)c3nc12	50*	-8	48*	9	7	16
CCN(C(=O)COc1cc(=O)n(CC)c2ccccc12)c1cccc(Cl)c1	-8	3	-6	7	-1	5
Cc1ccc(NC(=O)CSc2nc3ccccc3c(=O)n2CCCN2CCCCC2)cc1Cl	25	-4	71*	26	62*	29
Cc1ccc(NC(=O)c2cccc(OCc3c(C)noc3C)c2)cc1	-5	-4	-6	-4	-7	0
CC(=O)OCCNc1cc(Sc2nc3ccccc3[nH]2)c2nonc2c1[N+](=O)[O-]	44*	10	0	0	2	9
CCn1c(C)c(/C=N/Nc2nc3ccccc3s2)c2ccccc21	x	-2	x	23	87*	21
COC(=O)c1ccccc1N/C=C1\CCc2c(c(C)nn2-c2ccccn2)C1=O	50*	21	6	7	20	37
O=C1CSCN1c1cc(Cl)ccc1Cl	0	75*	-1	-2	1	0
CCOC(=O)COc1cc(N)c(Cl)cc1Cl	-3	-2	-1	-1	-1	0
CC(=O)OCCNc1cc(SCc2ccco2)c2nonc2c1[N+](=O)[O-]	13	12	-11	-5	-1	2
CC(=O)Nc1ccc(NC(=O)CN(c2cc(Cl)ccc2Cl)S(C)(=O)=O)cc1	7	-4	5	4	1	11
O=[N+]([O-])c1ccc(N/N=C/c2ccc(O)c(O)c2O)c(S(=O)(=O)N2CCOCC2)c1	63*	-1	10	15	27	40*
Cc1ccc(S(=O)(=O)N2CCCCC2)cc1NS(=O)(=O)c1cccc(C(=O)O)c1	-14	3	-7	0	-19	1
COc1ccc(N2CCN(CCCNC(=O)CCCn3c(=O)[nH]c4ccsc4c3=O)CC2)cc1	30	-6	67*	1	62*	4
COc1ccc(N2CCN(C(=O)CCCCCn3c(=O)[nH]c4ccsc4c3=O)CC2)cc1	2	-3	0	-13	-1	-5
SMILES	Bim-Bfl-1	PKD1 kinase inh	Bim-Bcl-B	Bcl-XL Bim block	Bcl-2 Bim block	Bcl-W Bim block
CC(C)(C)C1=CC(=O)C(=O)C(C(C)(C)C)=C1	56*	-9	2	0	18	9
O=c1nccc(NCc2ccco2)[nH]1	-23	-13	-8	-9	-11	-3
COc1ccc(/C=N/NC(=O)c2ccc(N(C)S(=O)(=O)c3ccccc3)cc2)cc1OC	-19	4	-8	-7	-6	-7
Cc1nnc(NC(=O)CSc2ccc3nnc(-c4ccccn4)n3n2)s1	-13	-6	-7	-4	-6	-4
O=C(CSc1ccc2nnc(-c3cccnc3)n2n1)c1ccccc1	-4	112*	0	2	-1	-2
Cc1c(NC(=S)NC(NC(=O)C(C)C)C(Cl)(Cl)Cl)c(=O)n(-c2ccccc2)n1C (stereo unspecified)	-10	2	-10	-8	-7	-5
O=C(N/N=C/c1cccn1-c1ccc([N+](=O)[O-])cc1)C(O)c1ccccc1 (stereo unspecified)	-11	4	-8	-6	-7	2
O=C(Nc1nnc(C2CC2)s1)C1Cc2ccccc2CN1S(=O)(=O)c1ccccc1F (stereo unspecified)	x	-7	x	13	77*	9
O=C(Nc1ccc(CN2CCOCC2)cc1)c1ccc(-c2ccc(Cl)cc2Cl)o1	-1	-4	1	-6	-2	0
CCC(Sc1ccc2nnc(-c3cccnc3)n2n1)C(=O)O (stereo unspecified)	-9	-6	-6	-3	-5	1
NC(=NCCc1ccccc1)NS(=O)(=O)c1ccc(F)cc1	-1	-16	-6	-10	-2	-5
CCOC(=O)N1CCN(S(=O)(=O)c2cc(Br)cc3c2N(C(=O)CC)CC3)CC1	-10	-12	-6	-4	-6	1
O=C(CSc1ccc2nnc(-c3ccccn3)n2n1)Nc1nccs1	7	-4	24	40*	8	27
CCOC(=O)c1[nH]c2ccc(C)cc2c1NC(=O)CN1CCCCC1	-3	-4	0	-1	4	0
O=C(Nc1nccs1)C1Cc2ccccc2CN1S(=O)(=O)c1ccc(F)cc1 (stereo unspecified)	0	2	-2	-2	-4	-2
COc1ccc(N2C(=O)C(CC(=O)Nc3ccccc3)N(Cc3ccccn3)C2=S)cc1 (stereo unspecified)	-4	5	-4	-4	-2	-1
O=C(N/N=C/c1ccc(O)c(O)c1O)/C(=C/c1ccc([N+](=O)[O-])cc1)NC(=O)c1ccccc1	41*	4	9	5	21	27
CC1(C)CC(=O)C(C=Nc2ccncc2)=C(O)C1	x	-7	x	x	x	x
Cc1noc(C)c1COc1ccc(C(=O)Nc2cccnc2)cc1	1	-7	43*	19	15	20
Cc1ccc(-c2ccc(CCC(=O)O)n2NC(=O)c2cccs2)cc1	x	-1	x	35	92*	28
